AGP1-GFP MLPCN: modulators of AGP1-GFP expression in yeast TOR pathway, primary screen, cell-based, multiplex flow cytometry, S. cerevisiae, MLPCN library; 3 h; GFP as percent of DMSO wells; GFP response vs DMSO, % at 10 µM; 320,000 compounds, 0.02% hits;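 active means GFP response relative to DMSO above a set limit, near screen average plus 3 SD, cut at about 150% in these data; inconclusive means fewer than 70 cells counted for the yeast strain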;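 further: median GFP channel fluorescence of the gated AGP1 strain per well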
CIT2-GFP yeast: modulators of CIT2-GFP expression in yeast, primary screen, S. cerevisiae, GFP fusion, multiplex flow cytometry, MLPCN library. S. cerevisiae CIT2-GFP strain, 3 h; 100 means same as DMSO wells. GFP response vs DMSO, % at 10 µM. 320,000 compounds, 0.065% hits. AID 2029, 2009;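 active means GFP response relative to DMSO above a set limit, near the screen mean plus 3 SD, cut at about 150% in these data; inconclusive means Fewer than 70 cells measured for a yeast strain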;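 further: ratio of well median GFP fluorescence to mean of DMSO wells on the plate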
RPL19A TOR yeast: RPL19A-GFP expression modulators in yeast, primary screen, cell-based, S. cerevisiae, multiplex flow cytometry, MLPCN. S. cerevisiae RPL19A-GFP strain, 3 h; hits give low values. percent response vs DMSO, % at 10 µM. 330,000 compounds, 0.3% hits;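 active means percent response vs DMSO below 50%; inconclusive means fewer than 70 events counted for the yeast strain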;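 further: median channel GFP fluorescence of the barcoded RPL19A-GFP strain; ratio of sample median GFP to plate DMSO average so 100% = DMSO; lower means less RPL19A-GFP as with rapamycin TOR inhibition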
MEP2 TOR yeast: modulators of MEP2-GFP levels in yeast, primary screen, S. cerevisiae, multiplex flow cytometry, MLPCN library; S. cerevisiae MEP2-GFP strain, 3 h; 100% = DMSO control level; GFP response vs DMSO, % at 10 µM; 330,000 compounds, 0.51% hits;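 active means GFP response versus DMSO above a set limit, roughly screen mean plus 3 SD, cut at about 180% in these data; inconclusive means fewer than 70 cells counted for a yeast strain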;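 further: median GFP fluorescence of the barcode-gated MEP2-GFP cells per well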
LAP4 TOR yeast: modulators of LAP4-GFP expression in yeast, primary screen, S. cerevisiae, multiplex flow cytometry, MLPCN library. 3 h; median GFP as percent of DMSO wells. GFP response vs DMSO, % at 10 µM. 320,000 compounds, 0.34% hits. AID 2023, 2009;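 active means GFP response vs DMSO above a set limit, about the screen mean plus 3 SD, cut at about 150% in these data; inconclusive means under 70 cell events counted for the yeast strain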
* hit, by the source's call; u = inconclusive; x = no result given; [ ] = another dose, or the depositor's remark. Rows were chosen to be rich in hits. Some 0.93% of all compounds tested hit in one or more screens of this group.

SMILES	AGP1-GFP MLPCN	CIT2-GFP yeast	RPL19A TOR yeast	MEP2 TOR yeast	LAP4 TOR yeast
O=C(Nc1ccc(S(=O)(=O)N2CCOCC2)cc1)c1ccc([N+](=O)[O-])cc1Cl	108	101	107	307*	118
O=C1Nc2ccccc2C(=O)C1(Cl)Cc1ccccc1 (stereo not drawn)	56	116	x	86	184*
CC1CCc2c(C(=O)NCc3cccnc3)csc2C1 (stereo not drawn)	111	169*	122	159	148
N#Cc1c2ccc(O)cc2n2ccccc12	101	101	98	107	106
O=c1c2ccccc2nc(-c2ccccc2)n1CCN1CCOCC1	128	105	93	134	163*
O=C(Nc1cccc2ccccc12)NC(Cc1ccccc1)C(=O)O (stereo not drawn)	100	104	105	117	99
CC(=O)NC(CC(=O)NNC(=O)c1cccs1)c1ccccc1 (stereo not drawn)	104	101	99	101	100
CCOc1ccc(CSCCNC(=S)Nc2ccc(OC)cc2)cc1	u	u	31*[may fluoresce violet]	193*[may fluoresce violet]	98
O=S(=O)(NC1=NCCCCC1)c1cc(F)ccc1F	100	104	102	103	96
CC(C(=O)NCc1ccccc1Cl)n1cc([N+](=O)[O-])cn1 (stereo not drawn)	95	99	97	101	90
Cc1cccc(-c2noc(CN(C)C(=O)c3ccco3)n2)c1	13	u	67	514*[may fluoresce violet]	87
CC(C)CC(=O)Nc1ccc(C(=O)COC(=O)Cc2n[nH]c(=O)c3ccccc23)cc1	102	98	100	104	100
Cc1ccc(CCN2CC(C(=O)NCCCN(C)Cc3ccccc3)CC2=O)cc1 (stereo not drawn)	99	100	97	188*	86
COC(=O)c1cc(S(=O)(=O)C(C)C)c(S(C)=O)s1 (stereo not drawn)	u	u	32*[may fluoresce violet]	435*[may fluoresce violet]	78
COc1ccc(-c2sc(C(=O)c3ccc(Cl)cc3Cl)cc2CC(=O)O)cc1	82	78	92	108	158*
O=C(NCc1ccncc1)C12CC3CC(CC(Cl)(C3)C1)C2	96	84	91	225*	145
CCOC(=O)C1CCCN(C(=O)C2CCN(S(=O)(=O)c3cccs3)CC2)C1 (stereo not drawn)	18	u	94	226*[may fluoresce violet]	86
Cc1nn(C)c(C(=O)Sc2cccc(Cl)c2)c1[N+](=O)[O-]	110	103	107	97	154*
CN(C)/C=C/C(=O)c1cnc(-c2ccccc2)s1	15	x	62	106	156*[may fluoresce violet]
Cc1ccc(N2C(=O)N(CC(=O)NCc3ccccc3Cl)C(=O)C2C)cc1 (stereo not drawn)	107	102	101	103	106
CCOC(=O)CSc1nc2cc(C)ccc2cc1C#N	21	u	56	359*[may fluoresce violet]	110
Cc1cccc(C(=O)N=c2c(C#N)cc3c(=O)n4cccc(C)c4nc3n2Cc2ccco2)c1	u	u	17*[may fluoresce violet]	294*[may fluoresce violet]	83
COc1ccc(C(=O)O/N=C2\C(=O)N(C)c3ccccc32)cc1	88	112	97	99	138
O=[N+]([O-])c1ccccc1-c1ccc(/C=N/n2cnnc2)o1	116	100	110	112	111
COc1ccccc1C(C)NC(=O)c1cc(=O)[nH]c2ccccc12 (stereo not drawn)	20	u	62	194*[may fluoresce violet]	101
COC(=O)[C@H](Cc1ccccc1)NC(=O)c1ccc2ccccc2n1	90	89	96	93	85
Cc1ccc(NC(=O)C(C)OC(=O)Cn2cnc3ccccc3c2=O)cc1 (stereo not drawn)	102	95	98	96	103
CCN(CC)CCN1C(=O)/C(=C\c2ccc(Cl)c([N+](=O)[O-])c2)SC1=Nc1ccc(OC)cc1	u	u	53	197*[may fluoresce violet]	78
O=C(Nc1cccc(Cl)c1)N(Cc1nc2ccccc2c(=O)[nH]1)Cc1cccs1	101	97	100	100	102
O=C(CSc1nnc(-c2ccccc2F)o1)Nc1ccc(N2CCOCC2)cc1	97	90	96	97	101

Bioassay records: PubChem, NMMLSC
